High-throughput results from PubChem BioAssay.
The entries come from a sample that favours hits as a whole.
Giardia FBPA inh-1: qHTS Assay for Inhibitors of Fructose-1,6-bisphosphate Aldolase from Giardia Lamblia; A8B2U2; purified Giardia FBPA; Potency, µM (titrated, usually from 59.6 µM), for inactives: at the highest dose activity, negative = inhibition, most hits filed as inhibitors; 290,000 tested, 0.71% active; note: potency is the fitted concentration of half-maximal effect; % is set by controls: 0 for no effect and ±100 for the full control effect; nearly all actives have a fitted effect of over 55% in size
Target sequence (A8B2U2 whole entry, looked up): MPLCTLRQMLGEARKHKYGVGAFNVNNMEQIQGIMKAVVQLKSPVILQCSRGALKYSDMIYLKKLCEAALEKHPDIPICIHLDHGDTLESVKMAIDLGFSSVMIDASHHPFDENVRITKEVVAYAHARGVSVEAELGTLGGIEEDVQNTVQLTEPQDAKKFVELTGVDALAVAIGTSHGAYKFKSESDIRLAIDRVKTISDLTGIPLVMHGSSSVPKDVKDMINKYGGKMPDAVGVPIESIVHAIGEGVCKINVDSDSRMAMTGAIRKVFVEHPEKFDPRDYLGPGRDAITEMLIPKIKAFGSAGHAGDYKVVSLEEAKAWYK
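40 nM FBPA preincubated 10 min at RT with compound (up to 57.5 uM final), then substrate plus GAPDH/TPI/NAD/arsenate coupling and diaphorase/resazurin added. Fluorescence read after 20 min at RT, 525/598 nm.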
TbPYK inhibitor: qHTS of Trypanosoma Brucei Inhibitors; pyruvate kinase (Trypanosoma brucei), Q57TT1; TbPYK enzyme, Kinase-Glo Plus ATP luminescence, 45 min; Potency, µM (series often up to 76.8 µM), for inactives: top-dose activity, negative = inhibition, hits mostly inhibitors; 410,000 tested, 0.12% active; AID 624173, 2012; note: potency is the fitted concentration of half-maximal effect; % is set by controls: 0 for no effect and ±100 for the full control effect; nearly all actives have a fitted effect of over 50% in size
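ADP (130 uM final) triggers the TbPYK reaction after compound addition; incubation is 45 min at room temperature. Kinase-Glo Plus is then added and luminescence imaged. Normalized data are fitted to concentration-effect curves.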
Shiga inhibitor: A qHTS for Small Molecule Inhibitors of Shiga Toxin. Vero cells, Shiga toxin protein synthesis inhibition reporter. inhibition, % at 38.7 µM. 290,000 tested, 9.2% active. AID 2315, 2010; in the data active = inhibition mostly above about 28%, no sharp cut-off; inactive = mostly below about 43%; note: 0% is about no effect
CHX counter: Cycloheximide Counterscreen for Small Molecule Inhibitors of Shiga Toxin; cell reporter, cycloheximide protein synthesis inhibition counterscreen; max response, %; 300,000 tested, 12% active; in the data active = max response mostly above about 13%, no sharp cut-off; inactive = mostly below about 14%; note: read at 38.3 µM for the half of the compounds with a filed dose; 0% is about no effect
LmPK inhibitor: qHTS Assay for Inhibitors of Leishmania Mexicana Pyruvate Kinase (LmPK); Q27686; purified LmPK, Kinase-Glo ATP luminescence, 1 h; Potency, µM (titrated, usually from 57.5 µM), inactives show at the top dose activity change, negative = inhibition, usual class: inhibitors; 290,000 tested, 0.37% active; AID 1721, 2009; note: potency is the fitted concentration of half-maximal effect; % is set by controls: 0 for no effect and ±100 for the full control effect
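ATP generated from ADP (0.1 mM) and PEP (0.5 mM) by 0.1 nM LmPK over 1 h at room temperature (pH 7.2 imidazole buffer) was detected by coupled luciferase luminescence. Values were normalized to uninhibited and no-enzyme wells.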
RE007 growth inh: qHTS Assay for Inhibitors of the HIV-1 protein Vpr; 360,000 tested, 0.21% active; S. pombe RE007 Vpr strain, BacTiter-Glo ATP luminescence, 24 h; AID 651644, 2012; Potency, µM (top dose mostly 92.2 µM), inactives show at the top dose activity change, negative = less growth, hits mostly inhibitors; active = well fitted falling curve with a large enough effect; inconclusive = small, poorly fitted or top-dose-only effect; inactive = no such curve, though single readings can be large or run the other way; note: potency is the fitted concentration of half-maximal effect; % is set by controls: 0 for no effect and ±100 for the full control effect; nearly all actives have a fitted effect of over 50% in size
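Fission yeast RE007 carrying one integrated HIV-1 vpr copy, seeded at OD 0.01 in PMG+AL medium with 23 nL pinned compound. Grown 24 h at 30 degrees; viability read by BacTiter-Glo luminescence after 5 min.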
Giardia growth: qHTS Assay for Inhibitors of Fructose-1,6-bisphosphate Aldolase from Giardia Lamblia: Giardia lamblia growth inhibition. shares compounds with Giardia FBPA inh-1. Giardia lamblia trophozoite growth inhibition. Potency, µM (series often up to 57.5 µM), inactives show at the highest dose activity change, negative = inhibition, actives largely listed as inhibitors. 1,500 tested, 5% active. AID 2785, 2010;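 note: potency is the fitted concentration of half-maximal effect; trophozoites exposed to compound for 48 h at 37 °C; % is set by controls: 0 for no effect and ±100 for the full control effect; nearly all actives have a fitted effect of over 70% in size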
Mammalian tox: qHTS Assay for Inhibitors of Fructose-1,6-bisphosphate Aldolase from Giardia Lamblia: Mammalian cellular toxicity. shares compounds with Giardia FBPA inh-1. mammalian cell viability counter-screen, qHTS. Potency, µM (series often up to 57.5 µM), for inactives: at the top dose viability change, negative = toxicity, most hits filed as inhibitors. 1,500 tested, 4% active. AID 2786, 2010;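 note: Chinese hamster ovary cells used as mammalian cytotoxicity surrogate; viability measured as cellular ATP by luminescence; potency is the fitted concentration of half-maximal effect; compound exposure lasted 48 h before reading; % is set by controls: 0 for no effect and ±100 for the full control effect; nearly all actives have a fitted effect of over 60% in size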
Giardia FBPA inh-2: qHTS Assay for Inhibitors of Fructose-1,6-bisphosphate Aldolase from Giardia Lamblia: Primary screen confirmation | Potency, µM (doses to about 57.5 µM), inactives show top-dose activity change, negative = inhibition, actives largely listed as inhibitors | purified Giardia aldolase enzyme activity, qHTS | AID 2787, 2010 | 1,500 tested, 5% active | shares compounds with Giardia FBPA inh-1; note: potency is the fitted concentration of half-maximal effect; % is set by controls: 0 for no effect and ±100 for the full control effect; nearly all actives have a fitted effect of over 45% in size
Rabbit aldolase: qHTS Assay for Inhibitors of Fructose-1,6-bisphosphate Aldolase from Giardia Lamblia: Rabbit FBPA Selectivity; shares compounds with Giardia FBPA inh-1; Rabbit muscle FBPA enzyme inhibition, selectivity counter-screen; Potency, µM (highest dose often 57.5 µM), for inactives: top-dose activity, negative = inhibition, usual class: inhibitors; 1,500 tested, 4% active; note: potency is the fitted concentration of half-maximal effect; % is set by controls: 0 for no effect and ±100 for the full control effect; nearly all actives have a fitted effect of over 60% in size
Target sequence (P00883 whole entry, looked up): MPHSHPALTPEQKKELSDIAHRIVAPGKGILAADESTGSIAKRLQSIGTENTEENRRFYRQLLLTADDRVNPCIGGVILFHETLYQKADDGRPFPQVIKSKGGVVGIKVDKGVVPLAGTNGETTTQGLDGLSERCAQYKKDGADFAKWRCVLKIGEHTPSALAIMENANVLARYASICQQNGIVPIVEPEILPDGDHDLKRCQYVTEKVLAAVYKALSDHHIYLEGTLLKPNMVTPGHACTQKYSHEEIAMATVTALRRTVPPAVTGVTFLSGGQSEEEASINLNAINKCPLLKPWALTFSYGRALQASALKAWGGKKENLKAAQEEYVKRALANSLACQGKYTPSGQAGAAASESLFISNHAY
GAPDH counter: qHTS Assay for Inhibitors of Fructose-1,6-bisphosphate Aldolase from Giardia Lamblia: Coupling assay counterscreen confirmation; Potency, µM (series often up to 57.5 µM), for the others: at the highest dose activity change, negative = inhibition, usual class: inhibitors; GAPDH coupling enzyme counterscreen, biochemical, qHTS; shares compounds with Giardia FBPA inh-1; 1,500 tested, 6% active; AID 2795, 2010; note: potency is the fitted concentration of half-maximal effect; % is set by controls: 0 for no effect and ±100 for the full control effect; nearly all actives have a fitted effect of over 55% in size
* marks the source's active call; other numbers are inactive results; [ ] = remark or other dose. Unless noted, calls come from the whole dose curve; as a rule, active = well fitted curve in the direction sought with a large enough effect; inconclusive = small, poorly fitted or top-dose-only effect, or another doubt; inactive = no such curve, though single readings can be large; an effect the other way counts as inactive or inconclusive.

What do the screens show for `O=C(O)c1ccccc1OCC1CCCO1` (stereo unspecified)?
Giardia FBPA inh-1: -2%; TbPYK inhibitor: 3%; Shiga inhibitor: 21; CHX counter: 7; LmPK inhibitor: 1%; RE007 growth inh: -12%

Results for CCOC(=O)CSC1=C(C#N)C(C)C2=C(CCCC2=O)N1 (stereo unspecified) ?
Giardia FBPA inh-1: 16µM*; TbPYK inhibitor: -1%; Shiga inhibitor: 33; CHX counter: 15; LmPK inhibitor: 0%; RE007 growth inh: -7%; Giardia growth: -12%[10.4 µM]; Mammalian tox: -12%; Giardia FBPA inh-2: -8%; Rabbit aldolase: 1%; GAPDH counter: 6%

What do the screens show for `Cc1ccccc1/C=C1\Oc2ccccc2C1=O`?
TbPYK inhibitor: -9%; RE007 growth inh: -29%

What do the screens show for `CC1CCN(S(=O)(=O)c2cn(CC(=O)Nc3ccc(F)c(Cl)c3)c(=O)c3ccccc23)CC1`?
TbPYK inhibitor: -8%

Results for O=C(CN1CCOCC1)Nc1c2c(nc3ccccc13)N(Cc1ccccc1)CC2 ?
Giardia FBPA inh-1: 16µM*; TbPYK inhibitor: 5%; Shiga inhibitor: -16; CHX counter: -1; LmPK inhibitor: -16%; RE007 growth inh: -19%; Giardia growth: inconclusive; Mammalian tox: -3%; Giardia FBPA inh-2: -7%; Rabbit aldolase: -3%; GAPDH counter: -5%

What do the screens show for `O=C(O)COc1ccc(Br)cc1/C=N\Nc1ccccn1`?
Giardia FBPA inh-1: 11µM*; TbPYK inhibitor: 2%; Shiga inhibitor: -9; CHX counter: 8; LmPK inhibitor: -2%; RE007 growth inh: 1%; Giardia growth: -20%; Mammalian tox: -7%; Giardia FBPA inh-2: 4%; Rabbit aldolase: 10%; GAPDH counter: 15%

Results for Cc1ccc(Cn2c(C3CCCN3c3nc(C)cs3)nc3cc(C(F)(F)F)ccc32)cc1 (stereo unspecified) ?
Giardia FBPA inh-1: 28µM*; TbPYK inhibitor: -1%; Shiga inhibitor: 9; CHX counter: -2; LmPK inhibitor: 1%; RE007 growth inh: -16%; Giardia growth: 12%; Mammalian tox: -10%; Giardia FBPA inh-2: 3%; Rabbit aldolase: 2%; GAPDH counter: 12%

What do the screens show for `Cc1ccc(S(=O)(=O)Nc2ncccn2)cc1`?
Giardia FBPA inh-1: 22µM*; TbPYK inhibitor: -2%; Shiga inhibitor: -5; CHX counter: -4; LmPK inhibitor: 2%; RE007 growth inh: 1%; Giardia growth: -7%; Mammalian tox: 21%; Giardia FBPA inh-2: 5%; Rabbit aldolase: 18%; GAPDH counter: 6%

What do the screens show for `COc1cccc(/C=C/C(=O)Nc2ccc(OC)nc2)c1`?
Giardia FBPA inh-1: 22µM*; TbPYK inhibitor: -2%; Shiga inhibitor: 88*; CHX counter: 30*; LmPK inhibitor: 4%; RE007 growth inh: -9%; Giardia growth: inconclusive; Mammalian tox: -8%; Giardia FBPA inh-2: -19%; Rabbit aldolase: -1%; GAPDH counter: -9%

How did COc1ccc(OCC(=O)Nc2cc3oc4ccccc4c3cc2OC)cc1 do in these assays?
Giardia FBPA inh-1: 3%; TbPYK inhibitor: 1%; Shiga inhibitor: -11; CHX counter: -2; LmPK inhibitor: -4%; RE007 growth inh: -14%

What do the screens show for `C(=C\CSc1ncn[nH]1)/CSc1ncn[nH]1`?
Giardia FBPA inh-1: inconclusive; TbPYK inhibitor: 0%; Shiga inhibitor: -5; CHX counter: -2; LmPK inhibitor: -7%; RE007 growth inh: 39%; Giardia growth: 0%[38.3 µM]; Mammalian tox: 4%; Giardia FBPA inh-2: -2%; Rabbit aldolase: 1%; GAPDH counter: 2%

What do the screens show for `O=C(Cn1nnc(-c2cccc(C(F)(F)F)c2)n1)N1CCCCCC1`?
Giardia FBPA inh-1: 0%; TbPYK inhibitor: -12%; Shiga inhibitor: -3; CHX counter: -3; LmPK inhibitor: 16%; RE007 growth inh: -2%

What do the screens show for `Cc1ccc(-c2nc3ccccc3o2)cc1NC(=O)c1cccc2c(Cl)cccc12`?
TbPYK inhibitor: 0%

What do the screens show for `O=C(N/N=C/c1ccccn1)c1ccc(NC(=O)c2cccc([N+](=O)[O-])c2)cc1`?
Giardia FBPA inh-1: 14µM*; TbPYK inhibitor: 4%; Shiga inhibitor: 9; CHX counter: 0; LmPK inhibitor: 4%; RE007 growth inh: 12%; Giardia growth: inconclusive; Mammalian tox: -10%; Giardia FBPA inh-2: 5%; Rabbit aldolase: -1%; GAPDH counter: -5%

What do the screens show for `COc1ccc(-n2c(=S)[nH]c3[nH]ncc3c2=O)cc1`?
Giardia FBPA inh-1: 18µM*; TbPYK inhibitor: inconclusive; Shiga inhibitor: 18; CHX counter: -2; LmPK inhibitor: -13%; RE007 growth inh: 5%; Giardia growth: -11%[10.4 µM]; Mammalian tox: 7%; Giardia FBPA inh-2: 1%; Rabbit aldolase: 3%; GAPDH counter: 10%

How did COc1cccc(N2CCN(Cc3ccco3)CC2)c1 do in these assays?
Giardia FBPA inh-1: 25µM*; TbPYK inhibitor: 23%; Shiga inhibitor: 12; CHX counter: 6; LmPK inhibitor: -5%; RE007 growth inh: -21%; Giardia growth: inconclusive; Mammalian tox: -11%; Giardia FBPA inh-2: -5%; Rabbit aldolase: 3%; GAPDH counter: 9%

How did CCOC(=O)Cc1csc(NC(=O)c2cc(=O)c3ccccc3o2)n1 do in these assays?
Giardia FBPA inh-1: -24%; TbPYK inhibitor: -1%; Shiga inhibitor: 31; CHX counter: 12; LmPK inhibitor: -5%; RE007 growth inh: -13%

How did CN(C)C1(CNC(=S)Nc2ccccc2C(F)(F)F)CCCCC1 do in these assays?
Giardia FBPA inh-1: 5%; TbPYK inhibitor: -4%; Shiga inhibitor: -11; CHX counter: -5; LmPK inhibitor: 13%; RE007 growth inh: -28%
